Results: the supplement of paper PMC6089552
Out of some 3,200 compounds screened, about 300 (9.4%) showed activity. For the sample, actives were picked, then their nearest neighbours and some compounds at random.

Test system: A673/TR/shEF
Experiment: cell viability (LOESS-normalised, relative to median of negative controls) (log2 ratio); higher = more viable cells (less compound effect), active = hit call of the paper (over 3 MAD below the median)
Conditions: treatment time: 72 h
How it was run: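 A673/TR/shEF Ewing sarcoma cells (1,500 per well, 384-well plates) were grown with or without doxycycline to induce EWS-FLI1 shRNA knockdown, starting 24 h before compounds. Library compounds at two or more concentrations, with DMSO controls, were added for three days. Cell viability was read by CellTiter-Glo luminescence on an Envision reader, then LOESS-corrected per plate, divided by the median of negative controls and log2-transformed. Hits were wells at least three median absolute deviations from the median of all screened wells.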

[1] = 0.25 µM, library screen: screen1, EWS-FLI1 expression: high (no doxycycline)
[2] = 0.25 µM, library screen: screen1, EWS-FLI1 expression: low (doxycycline-induced shRNA knockdown)
[3] = 2.5 µM, library screen: screen1, EWS-FLI1 expression: high (no doxycycline)
[4] = 2.5 µM, library screen: screen1, EWS-FLI1 expression: low (doxycycline-induced shRNA knockdown)
[5] = 0.25 µM, library screen: screen2, EWS-FLI1 expression: high (no doxycycline)
[6] = 0.25 µM, library screen: screen2, EWS-FLI1 expression: low (doxycycline-induced shRNA knockdown)
[7] = 2.5 µM, library screen: screen2, EWS-FLI1 expression: high (no doxycycline)
[8] = 2.5 µM, library screen: screen2, EWS-FLI1 expression: low (doxycycline-induced shRNA knockdown)
[9] = 0.025 µM, library screen: screen2, EWS-FLI1 expression: high (no doxycycline)
[10] = 0.025 µM, library screen: screen2, EWS-FLI1 expression: low (doxycycline-induced shRNA knockdown)
[11] = 25 µM, library screen: screen2, EWS-FLI1 expression: high (no doxycycline)
[12] = 25 µM, library screen: screen2, EWS-FLI1 expression: low (doxycycline-induced shRNA knockdown)

Measured: cell viability (log2)

CN1C[C@@H](CO)C=C2c3cccc4[nH]cc(c34)C[C@@H]21
inactive: [1] 0.0549 | [2] 0.11 | [3] 0.076 | [4] 0.0565

NC(=O)CN1CC(O)CC1=O (configuration not stated)
inactive: [5] 0.159 | [6] 0.0927 | [7] 0.0479 | [8] 0.0838

CC[C@@H]1/C=C/C=C/C[C@H](C)[C@@H](O)[C@](C)(O)C(=O)[C@H](C)[C@@H](O)[C@H](C)C(=O)[C@H](C)[C@@H](O)[C@H](C)/C=C/C(=O)O[C@H]2[C@@H](C)[C@@H](CC1)O[C@@]1(CC[C@@H](C)[C@@H](C[C@H](C)O)O1)[C@@H]2C
active: [5] -0.731 | [6] -0.205 | [7] -0.713 | [8] -0.154

NC(CCP(=O)(O)O)C(=O)O (configuration not stated)
inactive: [5] 0.115 | [6] 0.0812 | [7] 0.106 | [8] 0.13

CC(C)(C#N)O[C@@H]1O[C@H](CO)[C@@H](O)[C@H](O)[C@H]1O
inactive: [1] 0.0597 | [2] 0.0616 | [3] 0.164 | [4] -0.0392

CC(C)NC(C)Cc1ccc(I)cc1 (configuration not stated)
inactive: [5] 0.0787 | [6] 0.0338 | [7] 0.129 | [8] 0.0526

CCN1C[C@]2(COC)[C@H](O)C[C@H](OC)[C@]34C1[C@H]([C@H](OC)[C@H]23)[C@]1(OC(C)=O)[C@H]2[C@@H](OC(=O)c3ccccc3)[C@](O)(C[C@H]24)[C@@H](OC)[C@@H]1O
inactive: [1] 0.162 | [2] 0.0997 | [3] 0.181 | [4] 0.202

CCC(=O)C(CC(C)N1CCOCC1)(c1ccccc1)c1ccccc1 (configuration not stated)
inactive: [1] 0.0298 | [2] 0.011 | [3] 0.0537 | [4] -0.074

CC[C@@H](C(=O)[C@@H](C)[C@@H](O)[C@H](C)[C@@H]1O[C@@H]([C@@H](CC)C(=O)O)CC[C@@H]1C)[C@H]1OC2(C=C[C@@H](O)[C@]3(CC[C@@](C)([C@H]4CC[C@](O)(CC)[C@H](C)O4)O3)O2)[C@H](C)C[C@@H]1C (some centres not stated)
active: [1] -0.101 | [3] -0.582
inactive: [2] 0.0935 | [4] -0.123

O=C(O)CF
inactive: [1] -0.0204 | [2] -0.0324 | [3] 0.103 | [4] 0.0882

COc1cc(CC(C)N)c(OC)cc1I (configuration not stated)
inactive: [5] 0.14 | [6] 0.0726 | [7] 0.151 | [8] 0.083

O=C[C@H](Cl)[C@@H](O)[C@H](O)[C@H](O)CO
inactive: [5] 0.14 | [6] 0.0253 | [7] 0.0931 | [8] 0.107

NCC#Cc1ccccc1
inactive: [5] 0.139 | [6] -0.0046 | [7] 0.0226 | [8] 0.0206

O=C1c2ccccc2C(=O)c2ccccc21
inactive: [1] 0.0481 | [2] 0.0868 | [3] 0.203 | [4] 0.0785

c1ccc2c(c1)[I+]c1ccccc1-2
active: [5] -1.37 | [6] -0.118 | [7] -1.4 | [8] -0.388

COc1cc2c3cc1Oc1cc(ccc1O)C[C@H]1c4c(cc(OC)c(O)c4Oc4ccc(cc4)C[C@@H]3N(C)CC2)CCN1C
inactive: [1] 0.0853 | [2] 0.0939 | [3] 0.083 | [4] 0.276

CC1=C2[C@H]3OC(=O)[C@@H](C)[C@@H]3CC[C@@]2(C)C=CC1=O
inactive: [1] 0.0669 | [2] -0.0349 | [3] 0.0906 | [4] 0.0161

CCN(CC)C(=O)N[C@H]1C=C2c3cccc4[nH]cc(c34)C[C@H]2N(C)C1
inactive: [5] 0.144 | [6] 0.146 | [7] 0.172 | [8] 0.138

C=C(C)[C@@H]1C2OC(=O)C1[C@]1(O)CC3O[C@]34C(=O)O[C@H]2[C@]14C.CC(C)(O)[C@@H]1C2OC(=O)C1[C@]1(O)C[C@H]3O[C@]34C(=O)O[C@H]2[C@]14C (some centres not stated)
inactive: [5] 0.0987 | [6] 0.0228 | [7] 0.079 | [8] 0.0567

O=C(O)[C@@H]1CCN1
inactive: [5] 0.101 | [6] 0.092 | [7] 0.0671 | [8] 0.0609

O=C(O)C1C2CCC(O2)C1C(=O)O (configuration not stated)
inactive: 0.025 µM, library screen: screen1, EWS-FLI1 expression: high (no doxycycline) 0.136 | 0.025 µM, library screen: screen1, EWS-FLI1 expression: low (doxycycline-induced shRNA knockdown) 0.0328 | [1] 0.0769 | [2] 0.0235 | [5] 0.267 | [6] 0.0812 | [7] 0.105 | [8] -0.0306
active: [3] -0.431 | [4] -2.19 | 25 µM, library screen: screen1, EWS-FLI1 expression: high (no doxycycline) -0.369 | 25 µM, library screen: screen1, EWS-FLI1 expression: low (doxycycline-induced shRNA knockdown) -2.13

COc1ccc(CN2CCN(Cc3cccc(F)c3)CC2)cc1
inactive: [1] 0.0679 | [2] 0.104 | [3] 0.124 | [4] 0.0696

Nc1ncnc2c1ncn2[C@@H]1O[C@@H]2COP(O)(=S)O[C@H]2[C@H]1O (some centres not stated)
inactive: [5] 0.205 | [6] 0.149 | [7] 0.079 | [8] 0.148

CSc1nc(NC(C)C)nc(NC(C)C)n1
inactive: [1] 0.0904 | [2] -0.0688 | [3] 0.0234 | [4] 0.0938

CNC(=O)O/N=C(\C)SC
inactive: [1] 0.0466 | [2] 0.0661 | [3] 0.0904 | [4] 0.143

O=C1C=C2C(=CCOC2O)O1 (configuration not stated)
inactive: [2] 0.05
active: [1] -0.259 | [3] -2.95 | [4] -0.992

C=CCN1CC[C@@]2(C)c3cc(O)ccc3CC1[C@@H]2C
inactive: [5] 0.194 | [6] 0.135 | [7] 0.028 | [8] 0.047

N#C[C@H](O[C@@H]1O[C@H](CO[C@@H]2O[C@H](CO)[C@@H](O)[C@H](O)[C@H]2O)[C@@H](O)[C@H](O)[C@H]1O)c1ccccc1
inactive: [9] 0.166 | [10] 0.0523 | [1] 0.122 | [2] -0.00438 | [5] 0.174 | [6] 0.00657 | [3] 0.113 | [4] 0.0319 | [7] 0.1 | [8] 0.0264 | [11] 0.202 | [12] 0.0554

CC(=O)[C@H]1CC[C@H]2[C@@H]3CC[C@H]4C[C@@H](O)CC[C@]4(C)[C@H]3CC[C@]12C
inactive: [1] 0.0984 | [2] 0.068 | [3] 0.0674 | [4] 0.135

CC(=O)[C@H]1CC[C@H]2[C@@H]3CC[C@H]4C[C@H](O)CC[C@]4(C)[C@H]3CC[C@]12C
inactive: [5] 0.267 | [6] 0.093 | [7] 0.266 | [8] 0.165

CC(=O)[C@H]1CC[C@H]2[C@@H]3CC[C@H]4C[C@H](O)CC[C@]4(C)[C@H]3C(=O)C[C@]12C
inactive: [5] 0.0616 | [6] 0.101
active: [7] -2.77 | [8] -0.524

CNC(=O)Oc1cccc2c1OC(C)(C)C2
inactive: [1] 0.0513 | [2] 0.0685 | [3] 0.07 | [4] 0.106

ClC1=C(Cl)[C@]2(Cl)[C@@H]3[C@@H]4C[C@@H]([C@H]5O[C@@H]45)[C@@H]3[C@@]1(Cl)C2(Cl)Cl
inactive: [1] 0.163 | [2] 0.0877 | [3] 0.115 | [4] 0.192

C[C@]12CC[C@H]3[C@@H](CC[C@]4(O)C[C@@H](O)CC[C@]34C=O)[C@@]1(O)CC[C@@H]2C1=CC(=O)OC1
inactive: [1] 0.0251 | [2] -0.17
active: [3] -1.21 | [4] -1.3

CC(=O)OC1CCC23C(=O)OC45CCC(C6=CC(=O)OC6)C4(C)CCC2C5CCC3(O)C1 (configuration not stated)
active: [3] -1.11 | [4] -1.12
inactive: [1] -0.0349 | [2] -0.171

CC(=O)O[C@H]1CC[C@@]2(C)C(=CCC3C2CC[C@]2(C)C(=O)CCC32)C1 (some centres not stated)
inactive: [1] 0.0955 | [2] 0.0874 | [3] 0.042 | [4] 0.106

CC(=O)O[C@H]1CC[C@]2(C=O)C3CC[C@]4(C)[C@@H](C5=CC(=O)OC5)CC[C@]4(O)C3CC[C@]2(O)C1 (some centres not stated)
inactive: [1] 0.0163 | [2] -0.145
active: [3] -1.12 | [4] -1.15

NCCC(O)C(=O)NC1CC(N)C(OC2OC(CN)C(O)C(O)C2N)C(OC2OC(CO)C(O)C2O)C1O (configuration not stated)
inactive: [1] 0.0254 | [2] -0.0377 | [3] 0.12 | [4] -0.0236

CCN1C[C@]2(C)CC[C@H](O)[C@]34C1[C@H](C[C@H]23)[C@@]1(O)C[C@H](OC)[C@H]2C[C@@H]4[C@@H]1[C@H]2O
inactive: [5] 0.0509 | [6] 0.0197 | [7] 0.0295 | [8] 0.0503

COC(=O)COc1ccc(Cl)cc1Cl
inactive: [1] 0.022 | [2] -0.0423 | [3] 0.11 | [4] 0.0409

COc1cccc(CN2CCN(Cc3cccc(F)c3)CC2)c1
inactive: [1] 0.0335 | [2] 0.131 | [3] 0.0329 | [4] 0.0279

C[C@@H]1CC[C@@]2(NC1)O[C@H]1C[C@H]3[C@@H]4CC=C5C[C@@H](O)CC[C@]5(C)[C@H]4CC[C@]3(C)[C@H]1[C@@H]2C
inactive: [9] 0.0804 | [10] 0.071 | [1] 0.101 | [2] 0.14 | [5] 0.194 | [6] 0.0802 | [3] 0.13 | [4] 0.0856 | [7] 0.106 | [8] 0.133 | [11] 0.0875 | [12] 0.0211
